# In the supplement of paper PMC12282887:
# ± gives the standard deviation of the averaged measurements.
# How the values were obtained:
# Test in all cases: promoter activity interaction Z-score (Lux/OD deviation from empty-vector control); higher = stronger promoter induction by the compound
# [1] = test system: E. coli BW25113 acrABp lux reporter
# Summary of the method: (§1)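 E. coli BW25113 (wild type or marA, soxS or rob deletion) carrying low-copy luxCDABE promoter reporters grew in 40 µl LB Lennox in 384-well plates at 37°C. Each compound was tested at four 1:2 dilutions in biological duplicates. OD600 and luminescence were read every 30 min for 12 h. Areas were taken over 0–8 h (wild type) or 1–9 h (mutants), and wells below 10% of median growth area were removed. The score is the Z-transformed residual of growth-normalised luminescence fitted against the empty-vector control.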
# [2] = test system: E. coli BW25113 marRABp lux reporter
# Summary of the method: as §1
# [3] = test system: E. coli BW25113 micFp lux reporter
# Summary of the method: as §1
# [4] = test system: E. coli BW25113 ompFp lux reporter
# Summary of the method: as §1
# [5] = test system: E. coli BW25113 robp lux reporter
# Summary of the method: as §1
# [6] = test system: E. coli BW25113 soxSp lux reporter
# Summary of the method: as §1
# [7] = test system: E. coli BW25113 tolCp lux reporter
# Summary of the method: as §1
# [8] = 9.8 µg/ml, genetic background: wild type
# [9] = 9.8 µg/ml, genetic background: ΔmarA
# [10] = 9.8 µg/ml, genetic background: Δrob
# [11] = 9.8 µg/ml, genetic background: ΔsoxS
# [12] = 19.5 µg/ml, genetic background: wild type
# [13] = 19.5 µg/ml, genetic background: ΔmarA
# [14] = 19.5 µg/ml, genetic background: Δrob
# [15] = 19.5 µg/ml, genetic background: ΔsoxS
# [16] = 39 µg/ml, genetic background: wild type
# [17] = 39 µg/ml, genetic background: ΔmarA
# [18] = 39 µg/ml, genetic background: Δrob
# [19] = 39 µg/ml, genetic background: ΔsoxS
smiles,measurement,setting,value
c1ccc(-c2ccccn2)nc1 [2-2-Bipyridyl],promoter activity interaction Z-score,[1]; [8],-0.38 ± 0.11
same,promoter activity interaction Z-score,[1]; [9],-0.262 ± 0.49
same,promoter activity interaction Z-score,[1]; [10],-0.666 ± 0.24
same,promoter activity interaction Z-score,[1]; [11],-0.339 ± 0.48
same,promoter activity interaction Z-score,[1]; [12],-0.678 ± 0.23
same,promoter activity interaction Z-score,[1]; [13],0.0964 ± 1.5
same,promoter activity interaction Z-score,[1]; [14],-0.696 ± 0.048
same,promoter activity interaction Z-score,[1]; [15],-0.763 ± 0.36
same,promoter activity interaction Z-score,[1]; [16],-0.446 ± 0.45
same,promoter activity interaction Z-score,[1]; [17],1.4 ± 0.6
same,promoter activity interaction Z-score,[1]; [18],-0.276 ± 0.72
same,promoter activity interaction Z-score,[1]; [19],-0.305 ± 0.33
same,promoter activity interaction Z-score,[2]; [8],0.799 ± 0.78
same,promoter activity interaction Z-score,[2]; [9],0.4 ± 0.48
same,promoter activity interaction Z-score,[2]; [10],-0.042 ± 0.093
same,promoter activity interaction Z-score,[2]; [11],-0.2756 ± 0.0019
same,promoter activity interaction Z-score,[2]; [12],0.288 ± 0.12
same,promoter activity interaction Z-score,[2]; [13],0.637 ± 0.14
same,promoter activity interaction Z-score,[2]; [14],-0.32 ± 0.14
same,promoter activity interaction Z-score,[2]; [15],-0.0307 ± 0.0061
same,promoter activity interaction Z-score,[2]; [16],2.32 ± 0.13
same,promoter activity interaction Z-score,[2]; [17],2.22 ± 0.2
same,promoter activity interaction Z-score,[2]; [18],1.59 ± 0.24
same,promoter activity interaction Z-score,[2]; [19],1.67 ± 0.33
same,promoter activity interaction Z-score,[3]; [8],0.412 ± 0.33
same,promoter activity interaction Z-score,[3]; [9],0.243 ± 0.14
same,promoter activity interaction Z-score,[3]; [10],0.0359 ± 0.019
same,promoter activity interaction Z-score,[3]; [11],0.7191 ± 0.0054
same,promoter activity interaction Z-score,[3]; [12],1.15 ± 0.4
same,promoter activity interaction Z-score,[3]; [13],0.622 ± 0.29
same,promoter activity interaction Z-score,[3]; [14],0.498 ± 0.0061
same,promoter activity interaction Z-score,[3]; [15],3.01 ± 0.73
same,promoter activity interaction Z-score,[3]; [16],5.52 ± 0.58
same,promoter activity interaction Z-score,[3]; [17],0.943 ± 0.12
same,promoter activity interaction Z-score,[3]; [18],7.21 ± 1.5
same,promoter activity interaction Z-score,[3]; [19],9.5118 ± 0.00024
same,promoter activity interaction Z-score,[4]; [8],-0.0949 ± 0.034
same,promoter activity interaction Z-score,[4]; [9],-0.555 ± 0.58
same,promoter activity interaction Z-score,[4]; [10],-0.389 ± 0.39
same,promoter activity interaction Z-score,[4]; [11],-0.351 ± 0.17
same,promoter activity interaction Z-score,[4]; [12],-0.745 ± 0.54
same,promoter activity interaction Z-score,[4]; [13],-0.948 ± 0.58
same,promoter activity interaction Z-score,[4]; [14],-0.682 ± 0.16
same,promoter activity interaction Z-score,[4]; [15],-0.195 ± 0.78
same,promoter activity interaction Z-score,[4]; [16],-1.5 ± 0.86
same,promoter activity interaction Z-score,[4]; [17],-1.52 ± 0.45
same,promoter activity interaction Z-score,[4]; [18],-0.777 ± 0.2
same,promoter activity interaction Z-score,[4]; [19],0.325 ± 1.2
same,promoter activity interaction Z-score,[5]; [8],-0.0517 ± 0.47
same,promoter activity interaction Z-score,[5]; [9],0.352 ± 0.77
same,promoter activity interaction Z-score,[5]; [10],-0.375 ± 0.059
same,promoter activity interaction Z-score,[5]; [11],-0.326 ± 0.77
same,promoter activity interaction Z-score,[5]; [12],-0.772 ± 0.88
same,promoter activity interaction Z-score,[5]; [13],0.322 ± 0.12
same,promoter activity interaction Z-score,[5]; [14],-0.387 ± 0.49
same,promoter activity interaction Z-score,[5]; [15],-0.7 ± 0.084
same,promoter activity interaction Z-score,[5]; [16],-0.663 ± 1
same,promoter activity interaction Z-score,[5]; [17],0.193 ± 0.17
same,promoter activity interaction Z-score,[5]; [18],0.111 ± 0.013
same,promoter activity interaction Z-score,[5]; [19],1.63 ± 3.1
same,promoter activity interaction Z-score,[6]; [8],0.0863 ± 0.015
same,promoter activity interaction Z-score,[6]; [9],0.104 ± 0.016
same,promoter activity interaction Z-score,[6]; [10],-0.0121 ± 0.077
same,promoter activity interaction Z-score,[6]; [11],-0.208 ± 0.27
same,promoter activity interaction Z-score,[6]; [12],-0.706 ± 0.15
same,promoter activity interaction Z-score,[6]; [13],-0.407 ± 0.018
same,promoter activity interaction Z-score,[6]; [14],-0.63 ± 0.12
same,promoter activity interaction Z-score,[6]; [15],-0.64 ± 0.078
same,promoter activity interaction Z-score,[6]; [16],-1.84 ± 0.052
same,promoter activity interaction Z-score,[6]; [17],-1.08 ± 0.22
same,promoter activity interaction Z-score,[6]; [18],-1.495 ± 0.0068
same,promoter activity interaction Z-score,[6]; [19],-1.14 ± 0.73
same,promoter activity interaction Z-score,[7]; [8],-0.433 ± 0.08
same,promoter activity interaction Z-score,[7]; [9],-0.587 ± 0.68
same,promoter activity interaction Z-score,[7]; [10],-0.425 ± 0.56
same,promoter activity interaction Z-score,[7]; [11],0.264 ± 0.45
same,promoter activity interaction Z-score,[7]; [12],-1.32 ± 0.36
same,promoter activity interaction Z-score,[7]; [13],-0.963 ± 0.81
same,promoter activity interaction Z-score,[7]; [14],-0.8 ± 0.27
same,promoter activity interaction Z-score,[7]; [15],-0.588 ± 0.17
same,promoter activity interaction Z-score,[7]; [16],-0.831 ± 0.2
same,promoter activity interaction Z-score,[7]; [17],-1.07 ± 0.4
same,promoter activity interaction Z-score,[7]; [18],0.715 ± 0.83
same,promoter activity interaction Z-score,[7]; [19],1.8 ± 1.5
